The full list was thinned out, with hits kept by preference.
DUX4 inh: DUX4-mediated transcription inhibition; 293T-iDUX4 ZSCAN4-Gaussia luciferase reporter, 24 h; stronger effect = lower value; activity change, negative = inhibition, % (concentration not given with the values); hit rate 0.8% among 37,000; AID 1224904;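 active = mean inhibition of at least 10% in the main channel, exceeding the control channel by a set limit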;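 note: 0% = median of neutral control wells and -100% = median of positive control wells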
Starred values were filed as active, the others as inactive; ! = not confirmed by another sample.

SMILES	DUX4 inh
O=C(N[C@H]1CC[C@@H](CC(=O)N2CCc3ccccc3C2)O[C@@H]1CO)C1CCOCC1	7.0
O=C(NCc1ccncn1)[C@H]1[C@H](CO)[C@H]2Cn3c(ccc(-c4cccc(F)c4)c3=O)[C@H]2N1CC1CC1	5.6
COc1ccc2c3c(n(C)c2c1)[C@H](CO)N(C)CC31CN(C(=O)c2ccccc2F)C1	-32.1*
COc1cccc(S(=O)(=O)N2CCCCN3[C@H](CO)[C@H](c4ccc(C#CCC(C)C)cc4)[C@@H]3C2)c1	-48.8*
Cc1cccc(-c2ccc([C@H]3[C@@H](CO)N4CCCCN(CCC(F)(F)F)C[C@H]34)cc2)c1	-39.3*
CCCC(=O)N1CCC2(CC1)CN(Cc1ccncc1)[C@@H](CO)c1[nH]c3cc(OC)ccc3c12	1.7
C[C@H](CO)N1C[C@H](C)[C@H](CN(C)Cc2ccc(-c3ccccc3)cc2)OCc2ccccc2-c2ccccc2C1=O	-6.8
CC(C)C(=O)Nc1ccc2c(c1)C(=O)N(C)[C@@H]1CC[C@H](CC(=O)NCc3ccccc3F)O[C@H]1CO2	0.7
Cc1noc(C)c1S(=O)(=O)Nc1ccc2c(c1)C(=O)N([C@@H](C)CO)C[C@@H](C)[C@@H](CN(C)C(=O)Nc1ccc3c(c1)OCO3)OCCCC[C@H](C)O2	3.6
O=C(C[C@@H]1C[C@@H]2c3cc(NC(=O)Cc4ccncc4)ccc3O[C@@H]2[C@@H](CO)O1)NCCc1ccccc1	2.9
Cc1noc(C)c1NC(=O)N(C)C[C@H]1Oc2ccc(NC(=O)CCN3CCOCC3)cc2CC(=O)N([C@@H](C)CO)C[C@@H]1C	-2.2
C[C@H](CO)N1C[C@H](C)[C@H](CN(C)Cc2ccc3c(c2)OCO3)OCc2ccccc2-c2ccccc2C1=O	-6.2
COc1ccc([C@@H]2CC=CC[C@H](C)Oc3ccccc3C(=O)N(C)[C@@H](C)C(=O)N2)c(OC)c1 (mixture of isomers)	-2.0
O=C(NC1CCCCC1)N1CC2(C1)[C@H](c1ccccc1)[C@H](CO)N2CC1CCCC1	-26.1*
COc1cccc(C#Cc2ccc3c(c2)[C@H]2[C@H](CCN2C(=O)c2ccc(F)cc2)[C@H](CO)N3)c1	-8.6
CN1CCN(C(=O)[C@H]2[C@H](CO)[C@H]3Cn4c(ccc(-c5cccnc5)c4=O)[C@H]3N2CC2CC2)CC1	-3.4
O=C(C1CCCC1)N1C[C@@H]2N[C@H](C1)C2c1ccc(-c2ccncc2)cc1 (stereo not given in full)	-27.9*!
COc1cccc(C#Cc2ccc3c(c2)[C@@H]2[C@@H](CCN2C(=O)c2ccccc2F)[C@@H](CO)N3)c1	7.7
CO[C@@H]1CN(C)C(=O)c2ccc(NC(=O)c3nc4ccccc4s3)cc2OC[C@@H](C)N(Cc2cccnc2)C[C@H]1C	-64.9*
Cc1cccc(-c2ccc([C@H]3[C@@H](CO)N4CCCCN(Cc5ccncc5)C[C@H]34)cc2)c1	-6.7
O=C(C[C@H]1C[C@H]2c3cc(NC(=O)Cc4ccncc4)ccc3O[C@H]2[C@H](CO)O1)NCCc1ccccc1	-21.4*
C[C@H](CO)N1C[C@H](C)[C@H](CN(C)Cc2ccc(C(=O)Nc3ccccc3N)cc2)OCc2cnnn2CCCC1=O	-16.0*
C[C@H]1CN([C@@H](C)CO)C(=O)CCCn2nncc2CO[C@H]1CN(C)Cc1ccc(C(=O)O)cc1	0.7
O=C(C[C@H]1C=C[C@@H](NC(=O)Nc2ccc(C(F)(F)F)cc2)[C@@H](CO)O1)NCc1ccccn1	-1.9
CCCNC(=O)Nc1ccc2c(c1)C(=O)N(C)C[C@H](OC)[C@@H](C)CN(Cc1cccnc1)[C@H](C)CO2	2.8
SMILES	DUX4 inh
CN(C)C(=O)c1cccc(-c2ccc(C3[C@@H]4CN(Cc5cncnc5)C[C@H]3N4)cc2)c1 (stereo not given in full)	13.7
O=C(N[C@H]1CC[C@H](CCNS(=O)(=O)c2ccccc2Cl)O[C@H]1CO)c1ccc(F)cc1	0.8
COc1ccc2c3c([nH]c2c1)[C@H](CO)N(Cc1ccccn1)CC31CN(C(=O)c2ccccn2)C1	6.4
C[C@@H]1CN([C@H](C)CO)C(=O)c2c(c3ccccc3n2C)-c2ccccc2CO[C@@H]1CN(C)Cc1cccc(C(F)(F)F)c1	-5.2
COc1ccc(NC(=O)N2CC3(C2)CN(CC2CC2)[C@H](CO)c2c3c3ccc(OC)cc3n2C)cc1	-5.5
COc1cccc(-c2ccc([C@H]3[C@@H](C#N)N(C(=O)Cc4ccncc4)[C@@H]3CO)cc2)c1	1.2
C[C@@H]1CN([C@H](C)CO)C(=O)c2c(c3ccccc3n2C)-c2ccccc2CO[C@@H]1CN(C)Cc1ccc(C(F)(F)F)cc1	-43.0*
CNC[C@H]1Oc2cc(C#CC(C)(C)O)ccc2S(=O)(=O)N([C@H](C)CO)C[C@@H]1C	-0.8
O=S(=O)(Cc1ccccc1)N1CCCCN2[C@@H](CO)[C@@H](c3ccc(-c4cccnc4)cc3)[C@@H]2C1	-7.7
C[C@@H]1CN([C@H](C)CO)C(=O)c2ccccc2-c2ccccc2CO[C@@H]1CN(C)Cc1ccc(C(F)(F)F)cc1	-24.7*
N#Cc1ccc(-c2ccc(C3[C@@H]4CN(C(=O)Cc5ccccc5)C[C@H]3N4)cc2)cc1 (stereo not given in full)	-53.2*!
N#Cc1ccc(-c2ccc3c(c2)[C@@H]2[C@@H](CCN2C(=O)Cc2ccccc2)[C@H](CO)N3)cc1	-5.4
C[C@H]1CN([C@@H](C)CO)C(=O)c2c(c3ccccc3n2C)-c2ccccc2CO[C@@H]1CN(C)Cc1ccc(C(=O)O)cc1	16.3
C[C@@H]1CCCCO[C@H](CN(C)Cc2ccc(C(=O)Nc3ccccc3N)cc2)[C@H](C)CN([C@@H](C)CO)C(=O)c2cc(N(C)C)ccc2O1	-0.7
c1ncc(-c2ccc(C3[C@@H]4CN(Cc5cocn5)C[C@H]3N4)cc2)cn1 (stereo not given in full)	12.4
COCC(=O)N1CC[C@H]2[C@H](CO)Nc3ccc(-c4ccc(C#N)cc4)cc3[C@H]21	2.8
CCS(=O)(=O)N1CCCCN2[C@H](CO)[C@H](c3ccc(-c4ccc(C#N)cc4)cc3)[C@H]2C1	8.5
COc1ccc2c3c([nH]c2c1)[C@H](CO)N(Cc1ccc(F)cc1)CC31CN(C(C)=O)C1	-3.1
O=C(C[C@H]1CC[C@H](NC(=O)Nc2cc(F)ccc2F)[C@H](CO)O1)NCc1ccncn1	4.1
C[C@@H]1CN([C@H](C)CO)C(=O)c2c(c3ccccc3n2C)-c2ccccc2CO[C@H]1CN(C)Cc1ccc(C(F)(F)F)cc1	3.3
COc1cccc(S(=O)(=O)N2CCCCN3[C@H](CO)[C@H](c4ccc(C#CC5CC5)cc4)[C@@H]3C2)c1	-0.8
COCC(=O)N1CC2(C1)CN(Cc1cccc(OC)c1)[C@H](CO)c1[nH]c3cc(OC)ccc3c12	-2.6
COc1ccc2c3c(n(C)c2c1)[C@@H](CO)N(C(=O)c1ccc(F)cc1)CC31CN(C)C1	9.5
CC(C)CC#Cc1ccc([C@@H]2[C@H](CO)N3CCCCN(S(=O)(=O)Cc4ccccc4)C[C@@H]23)cc1	2.3
COc1ccc(CN2CC3(CN(C(=O)c4ccccc4)C3)c3c([nH]c4cc(OC)ccc34)[C@@H]2CO)cc1	-51.3*
SMILES	DUX4 inh
O=C(Nc1cccc(F)c1)N1C[C@@H]2N[C@H](C1)C2c1ccc(-c2cncnc2)cc1 (stereo not given in full)	-7.5
CC(=O)N(C)C[C@@H]1OCc2ccccc2-c2c(n(C)c3ccccc23)C(=O)N([C@@H](C)CO)C[C@H]1C	17.2
CC(=O)NC[C@H]1[C@@H](c2ccc(C#C[C@@H](C)O)cc2)[C@@H](CO)N1Cc1ccccn1	0.6
C[C@@H]1CN([C@H](C)CO)C(=O)c2c(c3ccccc3n2C)-c2ccccc2CO[C@@H]1CN(C)Cc1ccc(Cl)c(Cl)c1	-18.7*
CCN(C[C@H]1[C@@H](c2ccccc2)[C@@H](CO)N1CC1CC1)C(=O)c1ccccc1F	-0.7
CN1[C@H](C(=O)NC2CCCC2)[C@@H](CO)[C@@H]2Cn3c(ccc(-c4cccc(F)c4)c3=O)[C@@H]21	4.7

Assay outcomes from PubChem.
